Measurements reported in PubChem BioAssay (NCI).
Compounds without any hit were thinned out: in the full panel of roughly 83,000, 20% have a hit.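 Compound tested at a single concentration for 48 hours in 96-well plates; a percent growth value below 10 was scored as active.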 Active and inactive are the calls of the source.

Legend:
Assay in all cases: NCI-60 one-dose screen, 48 h (100 = growth as untreated, 0 = no growth, -100 = all killed)
Conditions in all cases: 10 µM
[1] = tested on: RPMI-8226 leukemia
[2] = tested on: OVCAR-8 ovarian
[3] = tested on: OVCAR-5 ovarian
[4] = tested on: OVCAR-4 ovarian
[5] = tested on: SK-OV-3 ovarian
[6] = tested on: OVCAR-3 ovarian
[7] = tested on: HS 578T breast
[8] = tested on: NCI/ADR-RES ovarian
[9] = tested on: T-47D breast
[10] = tested on: BT-549 breast
[11] = tested on: MDA-MB-435 melanoma
[12] = tested on: SW-620 colon
[13] = tested on: MCF7 breast
[14] = tested on: HCT-116 colon
[15] = tested on: KM12 colon
[16] = tested on: IGROV1 ovarian
[17] = tested on: HCC-2998 colon

Measured: growth

COC1=CC(=O)OC(c2ccc(OC)cc2)C1 (stereo not given)
inactive: [1] 111% | [2] 105% | [3] 106% | [4] 106% | [5] 117% | [6] 103% | [7] 111% | [8] 102% | [9] 101% | [10] 105% | [11] 114% | [12] 102% | [13] 99.8% | [14] 108% | [15] 102%

CCOC(=O)c1cocc1C(=O)O
inactive: [1] 114% | [2] 105% | [3] 105% | [4] 100% | [5] 106% | [16] 113% | [6] 103% | [7] 100% | [8] 107% | [9] 104% | [10] 108% | [11] 106% | [12] 103% | [13] 101% | [14] 103% | [17] 103% | [15] 104%

Fc1ccc(C(c2ccc(F)cc2)C(Cl)Cl)cc1
inactive: [1] 97.3% | [2] 101% | [3] 105% | [4] 105% | [5] 106% | [6] 105% | [8] 107% | [9] 110% | [10] 95.5% | [11] 107% | [13] 98% | [14] 96.8%

C=C1CCC2(C#N)[C@H]3[C@H](CC[C@@H]2C)[C@@H](C)C[C@@H](CC(C)(C)NC(=O)CN2CCC2=O)[C@H]13 (stereo not given in full)
inactive: [2] 54.8% | [3] 63.5% | [4] 62.4% | [5] 89.7% | [16] 28.7% | [6] 65.6% | [7] 74.3% | [9] 12.5% | [10] 55.3% | [11] 57.9% | [12] 74.6% | [13] 35.2% | [14] 39% | [17] 41.1% | [15] 42.7%
active: [1] -11.3%

Cc1ccc(C2NC(=S)N3C(c4ccc(C)cc4)NC(=S)N23)cc1 (stereo not given)
active: [1] 6.55% | [6] -20% | [11] -35% | [14] 1.28% | [15] 8.36%
inactive: [2] 35.7% | [3] 81.6% | [4] 117% | [5] 49% | [7] 26.4% | [8] 19% | [9] 47.3% | [12] 29.2% | [13] 10.5% | [17] 47%

O=C1OC(C(Cl)(Cl)Cl)OC1C(Cl)(Cl)Cl (stereo not given)
inactive: [1] 104% | [2] 104% | [3] 105% | [4] 113% | [6] 109% | [7] 117% | [8] 108% | [9] 122% | [10] 109% | [11] 94.7% | [12] 125% | [13] 114% | [14] 105% | [17] 111% | [15] 101%
